Our source for the morphology score and SARS-CoV-2 infection rate values is the supplement of paper PMC13380429.

Assay [1] concerns Vero E6 infected with SARS-CoV-2. Nature of the assay: morphology score (similarity to uninfected cells); higher = more like uninfected cells. Conditions: 24 h.
For assay [2] the test system is unchanged. The assay can be described thus: SARS-CoV-2 infection rate relative to infected DMSO; higher = more infection, active = 60 or less. The following applies: 24 h.

The molecule `CN1C[C@@H]2C[C@H]1CN2c1cc2c(cc1F)c(=O)c(C(=O)O)cn2C1CC1` [danofloxacin] (10 µM) showed a morphology score in assay [1] of 0.319. Further, in assay [2], the SARS-CoV-2 infection rate was 100% (inactive).
Taken in the same sequence, the figures for `NC1CCN(c2nc3c(cc2F)c(=O)c(C(=O)O)cn3-c2ccc(F)cc2F)C1` (centres undefined) [tosufloxacin] (10 µM) were -0.115 and 112% (inactive).
For `Cc1ccc2c(c1)[C@H]1CN(C)CC[C@H]1N2` [stobadine] (10 µM), in that order: 0.0748 and 98% (inactive).
As for `C=CCN1CC[C@]23c4c5ccc(O)c4O[C@H]2C(=O)CC[C@@]3(O)[C@H]1C5` (10 µM), the morphology score in assay [1] is -0.209. The SARS-CoV-2 infection rate in assay [2] is 114% (inactive).
For `CCOC(=O)[C@H](CCc1ccccc1)N[C@@H](C)C(=O)N1Cc2ccccc2C[C@H]1C(=O)O` [quinapril] (10 µM), in that order: -0.145 and 109% (inactive).
Taken in the same sequence, the figures for `CN1CCN(CCCCN2C(=O)CN(/N=C/c3ccc(-c4ccc(Cl)cc4)o3)C2=O)CC1` [azimilide] (10 µM) were 0.0199 and 102% (inactive).
For `O=C1C(O)=C([C@H]2CC[C@H](c3ccc(Cl)cc3)CC2)C(=O)c2ccccc21` [atovaquone] (0.833333 µM), in that order: 0.028 and 106% (inactive).
`NC(=O)[C@@H]1CC[C@@H]2CN1C(=O)N2OS(=O)(=O)O` [avibactam] (10 µM) came in with a morphology score in assay [1] of 0.0638. In addition, the SARS-CoV-2 infection rate in assay [2] is 108% (inactive).
For `O=C(O)CCNc1cc(N2CCc3ccccc3CC2)nc(-c2cccnc2)n1` (10 µM), in that order: 0.165 and 108% (inactive).
Taken in the same sequence, the figures for `CN[C@H]1CN(c2ccc3c(=O)c(C(=O)O)cn(-c4nccs4)c3n2)C[C@@H]1OC` [voreloxin] (0.833333 µM) were 0.068 and 104% (inactive).
On to `O=C(NCNC(=O)NC1C(=O)NC(=O)N1CO)NC1C(=O)NC(=O)N1CO` (centres undefined) [imidurea] (10 µM), for which the morphology score in assay [1] was -0.0758. In addition, the SARS-CoV-2 infection rate in assay [2] is 108% (inactive).
Taken in the same sequence, the figures for `CC(C)Oc1ccc(-c2nc(-c3cccc4c3CC[C@@H]4NCCO)no2)cc1C#N` [ozanimod] (0.833333 µM) were 0.262 and 101% (inactive).
For `C=C1/C(=C\C=C2/CCC[C@]3(C)[C@@H]([C@H](C)/C=C/[C@H](C)C(C)C)CC[C@@H]23)C[C@@H](O)C[C@@H]1O` [doxercalciferol] (10 µM), the morphology score in assay [1] is -0.0772. In addition, in assay [2], the SARS-CoV-2 infection rate was 106% (inactive).
The molecule `CN[C@@H]1[C@@H](O)[C@@H](O[C@@H]2[C@@H](O)[C@H](O[C@H]3O[C@H](CN)[C@@H](O)[C@H](O)[C@H]3O)[C@@H](N)C[C@H]2NC(=O)[C@@H](O)CN)OC[C@]1(C)O` [isepamicin] (10 µM) registered a morphology score in assay [1] of 0.0671. Further, in assay [2], the SARS-CoV-2 infection rate is 109% (inactive).
Taken in the same sequence, the figures for `O=C(Nc1ccc([N+](=O)[O-])cc1O)Nc1ccccc1Br` (0.833333 µM) were 0.0726 and 103% (inactive).
For `C[C@@H](O)[C@H]1C(=O)N2C(C(=O)O)=C(S[C@@H]3CN[C@H](CNS(N)(=O)=O)C3)[C@H](C)[C@H]12` [doripenem] (10 µM), in that order: 0.131 and 100% (inactive).
Taken in the same sequence, the figures for `Brc1ccc(NC2C3CC4CC(C3)CC2C4)cc1` (centres undefined) [bromantan] (10 µM) were -0.111 and 99.5% (inactive).
With `Cc1nnc(C(=O)NC(C)(C)c2nc(C(=O)NCc3ccc(F)cc3)c(O)c(=O)n2C)o1` [raltegravir] (10 µM), the morphology score in assay [1] stood at 0.324. Moreover, the SARS-CoV-2 infection rate in assay [2] was 110% (inactive).
As for `O=[N+]([O-])c1cc(Cl)ccc1S(=O)(=O)N1CCN(Cc2ccccc2)CC1` (10 µM), in assay [1], the morphology score was -0.0654. The SARS-CoV-2 infection rate in assay [2] was 112% (inactive).
Taken in the same sequence, the figures for `CCCNC(C)C(=O)Nc1c(C)csc1C(=O)OC` (centres undefined) [articaine] (10 µM) were 0.0926 and 98% (inactive).
`CCCCN(CC)c1nc(C)nc2c1c(C)c(C)n2-c1c(C)cc(C)cc1C` [antalarmin] (10 µM) yielded a morphology score in assay [1] of 0.193. Moreover, the SARS-CoV-2 infection rate in assay [2] is 93% (inactive).
For `O=C(O)[C@H](CC(=O)N1C[C@H]2CCCC[C@H]2C1)Cc1ccccc1` [mitiglinide] (10 µM), in that order: 0.0871 and 108% (inactive).
As to `Cc1cc2c(C(C)C)c(O)c(O)c(C=O)c2c(O)c1-c1c(C)cc2c(C(C)C)c(O)c(O)c(C=O)c2c1O` [gossypol] (0.833333 µM), the morphology score in assay [1] is -0.0839. For the same molecule, the SARS-CoV-2 infection rate in assay [2] is 104% (inactive).
Taken in the same sequence, the figures for `CCN(CC)CCNc1ccc(CO)c2sc3ccccc3c(=O)c12` [hycanthone] (0.833333 µM) were 0.244 and 82% (inactive).
`CC1Cc2ccccc2N1NC(=O)c1ccc(Cl)c(S(N)(=O)=O)c1` (centres undefined) [indapamide] (10 µM) yielded a morphology score in assay [1] of 0.0243. Moreover, the SARS-CoV-2 infection rate in assay [2] was 112% (inactive).
Taken in the same sequence, the figures for `C=C(C)[C@@H]1[C@H]2OC(=O)[C@@H]1[C@]1(O)C[C@H]3O[C@]34C(=O)O[C@H]2[C@]14C` [picrotoxinin] (10 µM) were 0.0677 and 116% (inactive).
Taken in the same sequence, the figures for `c1ccc2c(c1)Sc1ccccc1N2C[C@H]1CN2CCC1CC2` [levomequitazine] (10 µM) were 0.0894 and 86% (inactive).
For `CN(CCOc1ccc(NS(C)(=O)=O)cc1)CCc1ccc(NS(C)(=O)=O)cc1` [dofetilide] (10 µM), in that order: 0.059 and 112% (inactive).
For `CCc1cn([C@H]2C[C@H](O)[C@@H](CO)O2)c(=O)[nH]c1=O` [edoxudine] (10 µM), the morphology score in assay [1] was 0.0361. Moreover, the SARS-CoV-2 infection rate in assay [2] was 108% (inactive).
Taken in the same sequence, the figures for `O=c1[nH]cnc2nc[nH]c12` [hypoxanthine] (10 µM) were 0.0617 and 108% (inactive).
Taken in the same sequence, the figures for `CC[C@@H](Nc1c(Nc2cccc(C(=O)N(C)C)c2O)c(=O)c1=O)c1ccc(C)o1` [navarixin] (10 µM) were -0.0629 and 110% (inactive).
For the molecule `C[N+](C)(C)CC(O)CC(=O)[O-]` (centres undefined) [carnitine-(D/L)] (10 µM), the morphology score in assay [1] is -0.213. For the same molecule, the SARS-CoV-2 infection rate in assay [2] is 117% (inactive).
For `Cc1ccccc1OCC(O)CO` (centres undefined) [mephenesin] (10 µM), in that order: 0.141 and 99.5% (inactive).
As to `Nc1ccc(C(=O)NCC(=O)O)cc1` [4-aminohippuric-acid] (10 µM), the morphology score in assay [1] is -0.0582. Further, the SARS-CoV-2 infection rate in assay [2] is 108% (inactive).
For `C[N+]1([O-])[C@@H]2C[C@@H](OC(=O)[C@H](CO)c3ccccc3)C[C@H]1[C@@H]1O[C@@H]12` (some centres undefined) [scopolamine-N-oxide] (10 µM), in that order: 0.142 and 107% (inactive).
Consider `CCC(C(=O)O)c1ccc(CC(C)C)cc1` (centres undefined) [butibufen] (10 µM), for which the morphology score in assay [1] stood at 0.268. Moreover, the SARS-CoV-2 infection rate in assay [2] is 108% (inactive).
For the molecule `CCC(C)(C)C(=O)C(=O)N1CCC[C@H]1C(=O)OCCCc1cccnc1` (10 µM), the morphology score in assay [1] is -0.0394. Also, the SARS-CoV-2 infection rate in assay [2] is 116% (inactive).
For `Cc1nc(-c2ccc(OCC(C)C)c(C#N)c2)sc1C(=O)O` [febuxostat] (10 µM), in that order: 0.0407 and 118% (inactive).
For `CCCCCCCCCCCCCCCCCCCCCCCCCCCCO` [1-octacosanol] (10 µM), in that order: 0.118 and 100% (inactive).
In turn, `O=C(c1ccc(F)cc1)N1CCC[C@H](c2nc(-c3ccc(F)cc3)no2)C1` (10 µM) registered a morphology score in assay [1] of 0.242. Moreover, the SARS-CoV-2 infection rate in assay [2] is 93.5% (inactive).
Take `Nc1c(CC(=O)O)cccc1C(=O)c1ccc(Br)cc1` [bromfenac] (10 µM): the morphology score in assay [1] was -0.048. Further, in assay [2], the SARS-CoV-2 infection rate is 104% (inactive).
Taken in the same sequence, the figures for `COC(=O)/C=C/C(=O)OCCN1C(=O)CCC1=O` [diroximel-fumarate] (10 µM) were 0.0691 and 101% (inactive).
Consider `C[C@]1(c2nc3c(C(N)=O)cccc3[nH]2)CCCN1` [veliparib] (10 µM), for which the morphology score in assay [1] came to 0.206. Besides, the SARS-CoV-2 infection rate in assay [2] is 109% (inactive).
Taken in the same sequence, the figures for `CCOC(=O)CCNc1cc(N2CCc3ccccc3CC2)nc(-c2ccccn2)n1` (0.833333 µM) were -0.0369 and 116% (inactive).
Molecule `COc1ccc2[nH]c(-c3ccccc3)c(CCNC(C)=O)c2c1` [2-phenylmelatonin] (10 µM) gave a morphology score in assay [1] of 0.062. In assay [2], the SARS-CoV-2 infection rate is 107% (inactive).
Taken in the same sequence, the figures for `C=CC(N)CCC(=O)O` (centres undefined) [vigabatrin] (10 µM) were 0.188 and 99.5% (inactive).
`CCCCOc1cc(CC2CNC(=O)N2)ccc1OC` (centres undefined) (10 µM) yielded a morphology score in assay [1] of 0.429. Also, the SARS-CoV-2 infection rate in assay [2] was 86% (inactive).
For `C[C@]12CCC(=O)C=C1[C@@H]1C[C@@H]1[C@H]1[C@@H]3[C@@H]4C[C@@H]4[C@@]4(CCC(=O)O4)[C@@]3(C)CC[C@@H]12` [drospirenone] (10 µM), in that order: 0.176 and 101% (inactive).
For `CN(C)C(=O)N[C@H]1CC[C@H](CCN2CCN(c3cccc(Cl)c3Cl)CC2)CC1` [cariprazine] (10 µM), in that order: -0.0979 and 113% (inactive).
As to `O=C(N[C@H](CO)[C@H](O)c1ccc([N+](=O)[O-])cc1)C(Cl)Cl` [chloramphenicol] (10 µM), the morphology score in assay [1] was -0.278. Also, in assay [2], the SARS-CoV-2 infection rate was 117% (inactive).
Taken in the same sequence, the figures for `CN1CCC2=C(C1)C(c1ccccc1)c1ccccc12` (centres undefined) [phenindamine] (10 µM) were -0.171 and 112% (inactive).
In assay [1], `Cn1c(=O)c2c(ncn2CC(=O)Nc2ccc(-c3ccccc3)nn2)n(C)c1=O` (10 µM) returned a morphology score of 0.382. The SARS-CoV-2 infection rate in assay [2] was 80.5% (inactive).
For `CCCCOc1ccc(CC(=O)NO)cc1` [bufexamac] (10 µM), in that order: 0.234 and 94% (inactive).
Taken in the same sequence, the figures for `O=C(Nc1cnccc1Cl)N1CCN(Cc2ccc3c(c2)OC(F)(F)O3)CC1` (10 µM) were 0.0915 and 106% (inactive).
For `CN1CCN(c2ccc(/C=C(\C#N)c3ccccc3Br)cc2)CC1` (10 µM), in that order: -0.13 and 116% (inactive).
Turning to `CNC(=S)C1(c2ccccn2)CCCS1` (centres undefined) [picartamide] (10 µM), the morphology score in assay [1] is -0.0189. Moreover, the SARS-CoV-2 infection rate in assay [2] is 106% (inactive).
In assay [1], `COc1ccc(NS(=O)(=O)c2ccc(I)cc2)cc1N1CCN(C)CC1` (10 µM) displayed a morphology score of 0.195. In assay [2], the SARS-CoV-2 infection rate is 98.5% (inactive).
`CC1CC(OC(=O)C(O)c2ccccc2)CC(C)(C)N1C` (centres undefined) [eucatropine] (10 µM): in assay [1], the morphology score was -0.104. Further, the SARS-CoV-2 infection rate in assay [2] is 115% (inactive).
`NC(=O)N1c2ccccc2CC(=O)c2ccccc21` [oxcarbazepine] (10 µM): the morphology score in assay [1] was 0.0932. For the same molecule, in assay [2], the SARS-CoV-2 infection rate was 108% (inactive).
For `Cc1cc(=O)[nH]c(=S)[nH]1` [methylthiouracil] (10 µM), in that order: 0.0905 and 104% (inactive).
Taken in the same sequence, the figures for `CCN(CCCCOC(=O)c1ccc(OC)c(OC)c1)C(C)Cc1ccc(OC)cc1` (centres undefined) [mebeverine] (10 µM) were 0.178 and 94.5% (inactive).
As for `O=C(CC(c1ccccc1)c1ccccc1)N1CCN(C(c2ccccc2)c2ccccc2)CC1` (10 µM), the morphology score in assay [1] was 0.0825. For the same molecule, the SARS-CoV-2 infection rate in assay [2] was 102% (inactive).
